Compounds with a hit are over-represented: about 3.6% of the library has one in this group of screens.
Nrf2 inh = Nrf2 qHTS screen for inhibitors; A549 ARE-Fluc reporter, luciferase luminescence, 18-24 h; Potency, µM (doses to about 46 µM), for inactives: at the top dose activity change, negative = inhibition, hits mostly inhibitors; 360,000 compounds, 2.1% hits; AID 504444, 2011; note: % is set by controls: 0 for no effect and ±100 for the full control effect; nearly all actives have a fitted effect of over 60% in size
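Quantitative HTS in A549 cells stably bearing an antioxidant response element-firefly luciferase construct. Inhibition of Nrf2-driven transcription was scored by luminescence after 18-24 h of compound exposure at 37 °C.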
A549 tox-1 = Nrf2 qHTS screen for inhibitors: counterscreen for cytotoxicity | A549 ARE-Fluc cells, CellTiter-Fluor viability, 18-24 h | Potency, µM (titrated, usually from 46 µM), without a hit: top-dose activity change, negative = cytotoxicity, hits mostly inhibitors | 390,000 compounds, 0.16% hits | AID 504648, 2011; note: % is set by controls: 0 for no effect and ±100 for the full control effect
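Cytotoxicity counterscreen: CellTiter-Fluor fluorescence was measured in A549 ARE_Fluc cells after 18-24 h of compound exposure in a concentration series. The subsequent BugLite luminescent read reports ARE-luciferase activity.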
HepG2 tox = qHTS for Inhibitors of TGF-b: Cytotox Counterscreen; HepG2 CAGA-GFP viability, ATP luminescence, 18 h; Potency, µM (titrated, usually from 46.1 µM), inactives show at the top dose activity change, negative = cytotoxicity, hits mostly cytotoxic; 410,000 compounds, 0.76% hits
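CellTiter-Glo luminescence gave cytotoxicity after 18 hours at 37 degrees C. The cells were HepG2 CAGA-GFP in 1% FBS DMEM, stimulated with 500 pg/mL TGF-beta after compound addition. %Activity was normalised to no-cell wells (complete cell-killing) and DMSO (no toxicity), and curves were fitted and classified.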
TGFb inhibitor = qHTS for Inhibitors of TGF-b; HepG2 CAGA-GFP TGF-b/SMAD3 reporter, GFP fluorescence, 18 h; TGF-beta stimulated, 500 pg/mL final; Potency, µM (doses to about 46.1 µM), for the others: at the highest dose activity, negative = inhibition, hits mostly inhibitors; 410,000 compounds, 1.2% hits; note: % is set by controls: 0 for no effect and ±100 for the full control effect; nearly all actives have a fitted effect of over 65% in size
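HEPG2 CAGA-GFP reporter cells (1000/well, DMEM with 1% FBS) received compounds, then recombinant TGF-beta at 500 pg/mL final for 18 hours at 37 degrees C. Per-cell GFP summed per well was normalised to unstimulated and stimulated DMSO controls before curve fitting.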
Nrf2 ARE act = qHTS of Nrf2 Activators; Potency, µM (titrated, usually from 46.1 µM), for the others: at the highest dose activation, hits mostly activators; AREc32 ARE-luciferase reporter (MCF7-derived line), luminescence, 24 h; AID 624171, 2012; 410,000 compounds, 0.31% hits; note: % of control where 0% means no effect; nearly all actives have a fitted effect of over 65% in size
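Cells of the AREc32 ARE-luciferase line are plated in OPTI-MEM containing 5% FBS and left overnight at 37 deg C. Compounds are pinned in, incubation continues 24 hr, and firefly luciferase signal is then measured.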
FLuc counter 3 = Nrf2 qHTS screen for inhibitors: Purified Fluc Biochemical Counterscreen for Hit Validation; shares compounds with Nrf2 inh; purified firefly luciferase, luminescence inhibition; 1,400 compounds, 4% hits; Potency, µM (top dose mostly 57.5 µM), inactives show top-dose activity change, negative = inhibition, hits mostly inhibitors; note: % is set by controls: 0 for no effect and ±100 for the full control effect; nearly all actives have a fitted effect of over 65% in size
Target sequence (P08659 whole entry, looked up): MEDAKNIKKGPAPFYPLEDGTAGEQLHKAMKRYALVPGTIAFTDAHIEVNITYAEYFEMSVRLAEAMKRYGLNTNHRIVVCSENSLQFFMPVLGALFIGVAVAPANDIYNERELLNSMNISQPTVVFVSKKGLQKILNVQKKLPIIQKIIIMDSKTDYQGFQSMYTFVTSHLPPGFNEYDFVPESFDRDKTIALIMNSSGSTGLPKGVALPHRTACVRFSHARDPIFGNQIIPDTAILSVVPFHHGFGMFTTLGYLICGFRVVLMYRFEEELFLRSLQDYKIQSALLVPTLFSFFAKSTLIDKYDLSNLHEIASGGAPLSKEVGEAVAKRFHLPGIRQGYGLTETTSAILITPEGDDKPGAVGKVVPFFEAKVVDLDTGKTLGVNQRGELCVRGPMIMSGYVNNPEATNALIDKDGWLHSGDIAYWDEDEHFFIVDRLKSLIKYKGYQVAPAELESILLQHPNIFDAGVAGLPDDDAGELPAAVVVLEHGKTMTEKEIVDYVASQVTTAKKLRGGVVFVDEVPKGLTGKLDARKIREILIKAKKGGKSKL
A549 tox-2 = Nrf2 qHTS screen for inhibitors: A549 ARE-Fluc Cytotoxicity Counterscreen for Hit Validation; shares compounds with Nrf2 inh; A549 ARE-Fluc cells, cytotoxicity counterscreen; Potency, µM (top dose mostly 46.1 µM), without a hit: at the highest dose activity change, negative = cytotoxicity, actives largely listed as inhibitors; 1,400 compounds, 2% hits;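 note: cells exposed to compounds for 18 to 24 hours; % is set by controls: 0 for no effect and ±100 for the full control effect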
ARE-Fluc inh = Nrf2 qHTS screen for inhibitors: Nrf2 A549 ARE-Fluc Confirmation Assay for Hit Validation; shares compounds with Nrf2 inh; A549 ARE-firefly luciferase reporter, luminescence; AID 720524, 2013; Potency, µM (series often up to 46.1 µM), inactives show top-dose activity change, negative = inhibition, usual class: inhibitors; 1,400 compounds, 74% hits; note: % is set by controls: 0 for no effect and ±100 for the full control effect; nearly all actives have a fitted effect of over 65% in size
Active calls of the source: *; ? = inconclusive; / = no result given; [ ] = dose if it differs, or a comment. Calls come from the whole dose curve; as a rule, active = well fitted curve in the direction sought with a large enough effect; inconclusive = small, poorly fitted or top-dose-only effect, or another doubt; inactive = no such curve, though single readings can be large; an effect the other way counts as inactive or inconclusive. Potency is the fitted concentration of half-maximal effect.

SMILES | Nrf2 inh | A549 tox-1 | HepG2 tox | TGFb inhibitor | Nrf2 ARE act | FLuc counter 3 | A549 tox-2 | ARE-Fluc inh
COc1cccc(-c2ncc3ccccc3c2COC(=O)N2CCCCC2)c1 | 5.8µM* | -2% | -9% | -1% | 3% | -22% | -1% | ?
CC1Cc2ccccc2N1c1ncnc(N)c1[N+](=O)[O-] (centres undefined) | 4.6µM* | -14% | -17% | ? | -2% | 2% | -25% | 8.2µM*
O=C(NC1CCCCCC1)c1ccc(CS(=O)Cc2ccccc2Cl)o1 (centres undefined) | 2% | 0% | -24% | -2% | 0% | / | / | /
O=C1C(Cl)=C(N2CCOCC2)C(=O)N1c1ccc(Br)cc1 | 2% | -1% | -16% | -1% | ? | / | / | /
Cc1onc(-c2ccccc2)c1C(=O)NC(=S)NNC(=O)c1ccc(O)cc1O | 7.3µM* | -14% | 6% | -5% | 0% | -19% | -10% | 5.8µM*
COc1cccc2c1C(=O)C=C(C)C2=O | -2% | 7% | -106% | ? | -4% | / | / | /
COc1ccc(C(O)c2nc3ccccc3n2C)cc1OC (centres undefined) | 3.7µM* | -5%[1.84 µM] | -6% | -8% | 0% | 0% | 1% | ?
CCOc1cc(/C=N/O)ccc1OCc1ccc([N+](=O)[O-])cc1 | 15% | 16% | -10% | 10% | 1% | / | / | /
CCOC(=O)c1c(NC(=O)CC2SC(N)=NC2=O)sc2c1CCCC2 (centres undefined) | 1.6µM* | -24% | 6% | 9% | 3% | -1% | -1% | ?
COC(=O)C(CCSC)NC(=O)C12CC3CC(CC(C3)C1)C2 (centres undefined) | 14% | -3% | 0% | 0% | 0% | / | / | /
O=[N+]([O-])c1ccc2ncnc(N3CCN(Cc4ccc5c(c4)OCO5)CC3)c2c1 | 8.2µM* | -20% | -17% | -4% | -1% | -2% | -11% | 16µM*
Cc1ccccc1NC(=S)N(Cc1cccs1)C1CCCC1 | 2% | 2% | -4% | 0% | 0% | / | / | /
CC(C)(C)OC(=O)NCCCC[C@@H](C(=O)N1CCN(C(=O)OC(C)(C)C)CC1)n1cc(CCC(=O)O)nn1 | 10% | 2% | 0% | ? | 0% | / | / | /
N=c1ccn2c(n1)OC1C(O)[C@@H](CO)O[C@H]12 (some centres undefined) | 0.16µM* | 2% | -13% | 1% | / | -2% | -1% | /
CCOc1ccc(CCN2C(=O)C(=O)N([C@@H](CC(C)C)CN3CCC[C@H]3CN3C(=O)C(=O)NC[C@@H]3Cc3ccc(O)cc3)C[C@@H]2Cc2ccccc2)cc1 | / | / | / | / | -1% | / | / | /
CCN1CCN(C(=S)c2ccc(-c3ccccc3)cc2)CC1 | 5.2µM* | -1% | -16% | -4% | -2% | ? | -2% | 6.5µM*
O=C(NC(=S)Nc1ccc(Cc2ccncc2)cc1)c1ccc(F)cc1 | 5.8µM* | 0% | -15% | -11% | 4% | -17% | 7% | ?
N#Cc1cc(-c2ccccc2)[nH]c1-c1nccc2ccccc12 | 9.2µM* | -14% | -37% | ? | 0% | -12% | -4% | ?
COc1ccc(CCNc2cc(N3CCN(C(=O)c4ccccc4F)CC3)ccc2[N+](=O)[O-])cc1OC | 2.1µM* | ? | -14% | -10% | 1% | 1% | -27% | 6.5µM*
NC(=Nc1nc(-c2ccccn2)cc2ccccc12)c1ccccn1 | 1.5µM* | -17% | -60% | -62% | -1% | -3% | -23% | 1.6µM*
CN1C(=O)c2ccccc2C(C(=O)O)C1c1cn(C)c2ccccc12 (centres undefined) | -5% | 1% | 2% | 11% | -1% | / | / | /
COc1ccc(OC)c(NC(=O)N2CCc3ccccc3C2)c1 | 6% | 8% | 14% | 0% | 2% | / | / | /
COc1cc2c(NC3CCN(C(C)C)CC3)nc(N3CCCN(C)CC3)nc2cc1OCCCN1CCCC1 | / | / | 1% | ? | / | -2% | ? | 1.5µM*
COc1cc(C(=O)NNC(=O)Cc2cccs2)cc(OC)c1OC | 4% | 0% | 1% | 3% | 0% | / | / | /
Cc1ccc(S(=O)(=O)N(Cc2ccccc2)c2ccccc2C(=O)NCc2ccco2)cc1 | 5.2µM* | ? | 1% | -24% | 7% | -10% | -17% | 9%
SMILES | Nrf2 inh | A549 tox-1 | HepG2 tox | TGFb inhibitor | Nrf2 ARE act | FLuc counter 3 | A549 tox-2 | ARE-Fluc inh
Cc1ccc(C(=O)N2CCN(c3ccc(NC(=O)c4ccc5c(c4)OCCO5)cc3)CC2)cc1 | 7.3µM* | -19% | 2% | 0% | 0% | 0% | -22% | ?
COc1cc(C2CC(=O)c3c([nH]c(C(=O)OC4CCCC4)c3C)C2)cc(OC)c1OC (centres undefined) | 5.8µM* | ? | -20% | ? | -2% | -15% | ? | 12µM*
COc1cccc(Nc2nnc(SCC(=O)Nc3sccc3C(N)=O)s2)c1 | -11% | 10% | -16% | -17% | 3% | / | / | /
CCOC(=O)c1ccc(N2C(=O)c3[nH]nc(-c4ccc(OCC)cc4)c3C2c2ccc(OC)cc2OC)cc1 (centres undefined) | -8% | 16% | -16% | ? | 0% | / | / | /
CC(=O)N(CCC(c1ccco1)C(C)C)Cc1ccc(Cl)cc1 (centres undefined) | -19% | 3% | -14% | ? | 11% | / | / | /
CC(C)(C)NC(=O)C1Cc2ccccc2CN1S(=O)(=O)c1ccc(F)cc1 (centres undefined) | 3% | -10% | 4% | 14% | 3% | / | / | /
COc1ccc(CN(C)c2ccc(S(=O)(=O)N3CCN(C)CC3)cc2[N+](=O)[O-])cc1OC | 1.3µM* | -3% | 1% | -20% | -1% | -28% | 2% | ?
CCc1c(C)nc2ncnn2c1NCCc1ccccc1 | ? | -10% | -13% | -14% | 0% | / | / | /
CC(=O)N1CCCc2cc(S(=O)(=O)N3CCCC(C(=O)NCc4ccccc4)C3)ccc21 (centres undefined) | ? | 3% | 9% | -14% | 2% | / | / | /
COC(=O)c1[nH]c2ccc(C)cc2c1NC(=O)CN1CCN(c2ccc(F)cc2)CC1 | 8.9µM* | ? | -4% | -1% | 1% | -14% | -19% | 8.2µM*

High-throughput results: PubChem, National Center for Advancing Translational Sciences (NCATS)
